# Reference: the supplement of paper PMC6555819
# System: VDR:RXRa (NR concentration 270 nM, RXRa partner concentration 90 nM)
# Assay: PBM binding z-score (relative to random genomic background probes); higher = stronger binding; sequences stand for … in GC…GCGATTGACAGCGTAGAATGAAGG
# Method: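 Protein-binding microarray (Agilent 4x180K custom design, double-stranded 60-nt probes: 5' GC cap, 34-nt variable region, 24-nt constant primer region; full probe sequence given). Purified or IVT nuclear receptor:RXRα heterodimers (3:1 NR:RXRα, mostly 270:90 nM) or homodimers were incubated for 1 h in PBS with 2% milk and no ligand, then detected with Alexa488 antibodies. Fluorescence from o1-orientation probes (~5 replicates averaged) was converted to z-scores against 500 random hg19 background probes. Variable regions are seed direct-repeat (DR0–DR5) sites, all their single-nucleotide variants and half-site ablations.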
row,Sequence,PBM binding z-score
1,CAAACTAGGTGACAGAGGTCAAAGTCCGTGCGTA,6.42
2,CGTCCAACGTCAATGCTAGGTCAGTGAAAGCATT,0.103
3,GGGACGAGGGCAAGTTGATAGCAGAGTTTGATGG,1.29
4,GCTGCTAGGTCAACTTATGGTCAGCTAAAGCTCG,2.04
5,TCTTGAAGATCAATAGAGGTTAAGAAAGTGCGCT,1.92
6,TCATACAGGTAAAAGGTGAAAGTCGGTGTGGTAA,1.64
7,CCTATTAGTTGACCATAAGGGCCACCGAAGCTCG,0.0922
8,TCTGCTAGGTAAACGATGGTCAGCTAATCTGCTA,-0.409
9,ACTATTAGTTGAGACAAGGGCAACCGATAGGTTG,0.191
10,AGAATGAGGTTATTAAGATCAGGGCATTGCGGTC,3.01
11,GCTTGTACATCAAGGTTAAGAAAGACTAAGCTAA,0.208
12,TCTCGGAGGACACGAAGGTCAGAACTTTCCAGAG,2.18
13,ATCGAAAGGGCGAGGTGAGTATAGAGAAAGGGAA,0.361
14,TCATATAGGTACATGCTAGGTGAAAGTCCGATCT,0.884
15,CGTCCAAGGTCAATGCTAGGTCAGTGAGAGCATT,5.11
16,CCTAGTAGGCCAGGGTCACTCAAGCATTTCGCTT,2.7
17,CGTCCAAGGTTATAGGAGGTCAGTGAAGACAGAT,4.85
18,CGAACTGGGTCATTGACAGGACAGTGAATAGTAA,2.05
19,CCTCGGAGGACAGAAGGTCAGAGCCGTCCGCTTT,0.934
20,TGTCAAAGTTCAAAAGTAACGTAAGTATCCACAC,3.97

row,Sequence,PBM binding z-score
1,TCTGCTAGGTCAGTTGATCAGCTAACGAGCTGCC,0.135
2,TCTTGTAGGTCAAGCAGGTTAAGAAAGCCTGAGT,5.16
3,CCGGGTAGGTTATGGGGCATTCAGGCAACGGTGA,0.056
4,CTCGCAAGGTCGTGCTCAGGTGAGTATACCAAAC,2.24
5,CCTGCTAGGTCATGGTCAGCTCATCTACAGTATG,1.8
6,CCTCGGAGGACAGAAGGTCAGAACTGTCCGCTTT,0.995
7,TCTTGTAGATTAACAGGAGGTTAAGAAAGATCGA,0.91
8,TTACCAAGGTGAGCTGAGATCGTTGATCCAACTC,-0.473
9,AGTAAAAGTTCAGGACGAGGTAACGTAAAGCACG,2.66
10,CCTACTTGGTCAGGAGGTCACACACCGGATATGA,3.89
11,TCGAGTAGGTTAGTCGTGGCATTCAGCCAACATA,-0.0269
12,GCGACTGGAGCAAAGCAGGTTACCATAAGGTTGG,-0.418
13,CCTTACGGGTCACTGTCAGGTTATAGCATTTGGA,3.87
14,TCATATAGGTAAATGGTAGGTGAAAGTCCGATCT,1.16
15,CATACAGGGTCAGCTAGGCCAGAGAAGGGACGGC,3.84
16,CCTACTGCGCCAAGGTCATTGATCAGTCAAAGCA,3.65
17,ATATGTAGGTTACATCCGGGTCGTTCAGGCTATG,2.52
18,CCTGCTAGGTCCATGGTCAGCTAAAGCAGCTCGC,-0.591
19,TCATATAGGTAAAGGTGAAAGGCGAACGATATGA,1.14
20,CCAGACAGGTGAAAGTTAACTCAGTCTGGTACGC,0.0177
